Each compound was assayed on HEK293 WT BDD-FVIII-Gluc (assay: secreted FVIII-Gluc luciferase Z-score vs DMSO control; higher = more FVIII-Gluc secretion). Settings: 5 µM.
Experimental: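 Natural plant-compound library (480 compounds, ST catalogue IDs) screened on HEK293 cells stably expressing WT BDD-FVIII-Gaussia luciferase fusion at 5 µM. Secreted Gluc activity in the medium is given as a Z-score relative to DMSO controls.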

SMILES | secreted FVIII-Gluc luciferase Z-score
NC[C@@H]1O[C@H](O[C@H]2[C@@H](O)[C@H](O[C@@H]3[C@@H](O)[C@H](N)C[C@H](N)[C@H]3O[C@H]3O[C@H](CN)[C@@H](O)[C@H](O)[C@H]3N)O[C@@H]2CO)[C@H](N)[C@@H](O)[C@@H]1O | 0.572
O=c1cc(-c2ccccc2O)oc2cc(O)cc(O)c12 | 0.64
O=c1cc(-c2ccccc2)oc2cc(O)cc(O)c12 | 0.596
CCCCCCCCCCCC1=C(O)C(=O)C=C(O)C1=O | 0.529
COc1cc2c(cc1OC)C(=O)Cc1ccc3c(c1CN(C)CC2)OCO3 | 0.000104
O=c1cc(-c2ccc(O)c(O)c2)oc2cccc(O)c12 | -0.512
C=C1CCC(O)C/C1=C\C=C1/CCCC2(C)C1CCC2C(C)CCCC(C)C (centres undefined) | -1.24
O=c1ccn([C@@H]2O[C@H](CO)[C@@H](O)[C@H]2O)c(=O)[nH]1 | 0.943
COc1ccc2c(=O)cc(-c3ccc(O)cc3)oc2c1 | 0.228
O=C(O)c1cc(=O)c2ccccc2[nH]1 | 0.496
COc1cc2c(cc1OC)C(Cc1ccc(OC)c(OC)c1Oc1cc3c(cc1OC)-c1c(OC)c(OC)cc4c1C(C3)N(C)CC4)N(C)CC2 (centres undefined) | 0.304
C=C1C(=O)O[C@@H]2C3OC3(C)CC/C=C(\C)CC[C@@H]12 (some centres undefined) | -0.0355
N[C@@H](Cc1c[nH]cn1)C(=O)O | 0.64
COc1cc2ccc(=O)oc2c(O)c1OCC=C(C)C | -0.0513
COc1ccc2[nH]c(=O)c3c(c2c1)OC(C)(C)C=C3 | -1.14
COc1ccc2oc(-c3cccc(OC)c3OC)cc(=O)c2c1 | 0.436
COc1cc2c(cc1OC)-c1c(OC)c(OC)cc3ccnc(c13)C2=O | -0.583
CC1=CC(=O)CC(C)(C)C1(O)/C=C/C(C)=C\C(=O)O (centres undefined) | 0.388
Nc1ncnc2c1ncn2[C@H]1C[C@H](O)[C@@H](COP(=O)(O)O)O1 | 0.376
COc1cc(CNC(=O)CCCC/C=C/C(C)C)ccc1O | -0.484

SMILES | secreted FVIII-Gluc luciferase Z-score
CO[C@@H]1[C@@H](O[C@@H]2O[C@H](C)[C@@H](O[C@H]3C[C@@](C)(O)[C@@H](OC(=O)CC(C)C)[C@H](C)O3)[C@H](N(C)C)[C@H]2O)[C@@H](CC=O)C[C@@H](C)[C@@H](O)/C=C/C=C/C[C@@H](C)OC(=O)C[C@H]1OC(C)=O | 0.0728
C=C(CO)C1Cc2c(ccc3c2OC2COc4cc(OC)c(OC)cc4C2C3=O)O1 (centres undefined) | -1.91
O=C1OC(=O)C2C3CCC(O3)C12 (centres undefined) | -0.862
CN1CCc2cccc3c2C1Cc1ccc(O)c(O)c1-3 (centres undefined) | -0.131
COc1ccc2[nH]cc(CCNC(C)=O)c2c1 | 0.108
C[C@H](CCC(=O)O)[C@H]1CC[C@H]2[C@@H]3[C@H](O)C[C@@H]4C[C@H](O)CC[C@]4(C)[C@H]3CC[C@]12C | 0.787
CN(C)[C@@H]1C(=O)C(C(=O)NCN2CCCC2)=C(O)[C@@]2(O)C(=O)C3=C(O)c4c(O)cccc4[C@@](C)(O)[C@H]3C[C@@H]12 | 0.407
CCC(C)(C)C(=O)O[C@H]1C[C@@H](C)C=C2C=C[C@H](C)[C@H](CC[C@@H]3C[C@@H](O)CC(=O)O3)[C@H]21 | -0.297
COc1ccc(C2CC(=O)c3c(O)cc(OC4OC(COC5OC(C)C(O)C(O)C5O)C(O)C(O)C4O)cc3O2)cc1O (centres undefined) | 0.438
CN1C(CC(=O)c2ccccc2)CCC[C@H]1CC(O)c1ccccc1 (some centres undefined) | -0.246
CC1CC[C@H](C(C)C)C(O)C1 (some centres undefined) | 0.453
O=c1c(O)c(-c2ccccc2)oc2cc(O)cc(O)c12 | 0.586
O=C(O)CCCCC1CCSS1 (centres undefined) | -0.0345
C/C(=C\COc1cc(=O)[nH]c2ccccc12)CCC(O)C(C)(C)O (centres undefined) | -0.128
Cc1c(C)c2c(c(C)c1O)CC[C@@](C)(CCC[C@H](C)CCC[C@H](C)CCCC(C)C)O2 | 0.497
N[C@@H](Cc1ccc(O)cc1)C(=O)O | 0.446
C[C@@H]1O[C@@H](OC[C@H]2O[C@@H](Oc3c(-c4cccc(O)c4O)oc4cc(O)cc(O)c4c3=O)[C@H](O)[C@@H](O)[C@@H]2O)[C@H](O)[C@H](O)[C@H]1O | 1.27
Nc1ccn(C2OC(COP(=O)(O)O)C(O)C2O)c(=O)n1 (centres undefined) | 0.194
O=c1c(O)c(-c2ccc(O)c(O)c2)oc2ccccc12 | -0.791

Reference: the supplement of paper PMC12024529
